Experimental data reported in PubChem BioAssay AID1903 (Southern Research Specialized Biocontainment Screening …, 2009).
Screen size: about 310,000 compounds; about 1,200 (0.39%) were called active. The rule behind the calls is not given here. A selection follows. Results with a measured potency or affinity are listed apart.

What follows are compounds tested against Large T antigen (Simian virus 40) (UniProt P03070) (assay: SV40 large T antigen inhibitors, biochemical (AID 1903)). Details: SV40 large T antigen ATPase/helicase inhibition assay; at 20 µM; hits give high values.
Large T antigen (Simian virus 40), sequence (P03070 whole entry, looked up): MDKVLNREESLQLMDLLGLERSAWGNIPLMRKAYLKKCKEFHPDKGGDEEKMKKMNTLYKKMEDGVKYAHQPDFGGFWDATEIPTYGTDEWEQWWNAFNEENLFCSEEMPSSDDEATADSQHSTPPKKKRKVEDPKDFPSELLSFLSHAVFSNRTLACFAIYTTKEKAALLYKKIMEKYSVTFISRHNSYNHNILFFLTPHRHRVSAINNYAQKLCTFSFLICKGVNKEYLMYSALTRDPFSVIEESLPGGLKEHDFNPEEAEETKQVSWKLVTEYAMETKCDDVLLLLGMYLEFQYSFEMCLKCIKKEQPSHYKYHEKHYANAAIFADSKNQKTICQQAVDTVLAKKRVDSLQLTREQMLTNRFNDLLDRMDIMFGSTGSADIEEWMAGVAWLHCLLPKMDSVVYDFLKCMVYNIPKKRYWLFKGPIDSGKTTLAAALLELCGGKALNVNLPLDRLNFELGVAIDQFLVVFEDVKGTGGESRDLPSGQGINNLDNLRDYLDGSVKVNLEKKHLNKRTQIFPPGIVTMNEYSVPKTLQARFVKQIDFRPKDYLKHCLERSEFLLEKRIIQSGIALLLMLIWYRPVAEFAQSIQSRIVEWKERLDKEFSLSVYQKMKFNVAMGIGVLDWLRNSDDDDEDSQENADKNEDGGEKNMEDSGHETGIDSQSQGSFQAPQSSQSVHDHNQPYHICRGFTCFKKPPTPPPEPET

inhibition, inactive:
CC1=C/C(=C(\c2ccc(O)c(C)c2)c2ccccc2S(=O)(=O)O)C=CC1=O 1.87%
O=C(O)c1cc(S(=O)(=O)O)ccc1O -2.3%
O=C(NCC(c1cccs1)N1CCOCC1)c1ccc(Cl)cc1 (stereo unspecified) 20.7%
S=C(Nc1ccc(Nc2ccccc2)cc1)N1CCN(c2ncccn2)CC1 26.2%
COc1cc2c(cc1O)C(Cc1ccc(O)cc1)NCC2 (stereo unspecified) 14.4%
COc1cc2c(cc1OC)C(Cc1ccc(O)cc1)NCC2 (stereo unspecified) 70.4%
c1ccc(CCc2nn3c(Cn4nnc5ccccc54)nnc3s2)cc1 -1.97%
O=C1c2ccccc2CCCC12N=NCC2c1cccc2ccccc12 (stereo unspecified) -6.72%
Cc1ncc(CO)c(/C=N/NC(=O)c2ccc(Br)cc2)c1O 3.1%
Cc1ncc(CO)c(/C=N/NC(=O)c2ccc(O)cc2)c1O 4.85%
O=C1C(Cc2ccccc2)Nc2ncnc(N3CCCCC3)c2N1Cc1ccc(Cl)cc1 (stereo unspecified) 23.8%
Oc1ccc(C2=NNC(c3ccc(O)cc3)=NN2)cc1 6.31%
Oc1ccc(-c2cccc(-c3ccc(O)cc3)n2)cc1 24.3%
C=CSc1sc(Cl)c(N2CCOCC2)c1[N+](=O)[O-] 15.5%
C=CS(=O)(=O)c1sc(Cl)c(N2CCOCC2)c1[N+](=O)[O-] 28.6%
Cc1nc(-c2ccc(C(=O)Nc3cccc(Br)c3)cc2)cs1 5.4%
O=C(O)c1cn(CCOc2ccccc2Cl)c2ccccc12 -2.87%
CCNC(=O)NC(=O)CN(C)c1ccccc1 1.38%
COc1ccc(N(CC(=O)Nc2cc(C)on2)S(=O)(=O)c2cc(C)ccc2C)cc1 -9.08%
COc1cc(C(=O)O)ccc1Cl 8.61%
Cc1cccc(N=Nc2cnc(N)s2)c1 14.7%
COc1ccc(/C=C/C(=O)N(Cc2ccccc2)c2ccccn2)cc1OC -1.52%
O=C(/C=C/c1c(F)cccc1Cl)Nc1nc2ccccc2[nH]1 9%
O=C(CS(=O)(=O)c1ccccc1)c1cc2ccccc2oc1=O 32.7%
COc1ccc2cc(C(=O)CS(=O)(=O)c3ccccc3)c(=O)oc2c1 3.93%
Cc1cc(NC(=O)c2nn3cccnc3c2Cl)no1 4.99%
Clc1ccc(-c2cnc3ccccc3n2)cc1 5.89%
CN1C(=O)[C@@H]2C[C@@]3([C@@]45C[C@H]6C(=O)N(C)[C@@H](Cc7ccccc7)C(=O)N6[C@@H]4Nc4ccccc45)c4ccccc4N[C@H]3N2C(=O)[C@@H]1Cc1ccccc1 4.57%
O=Cc1cn(CCC(=O)O)nc1-c1cccc(Cl)c1 7.59%
O=C(O)CCn1cc(/C=C2\SC(=S)NC2=O)c(-c2ccccc2)n1 1.75%
COc1ccc(C2(C(=O)Nc3cc(C)on3)CCOCC2)cc1 0.88%
O=C(O)c1cccc(Cn2c(Cl)c(/C=N/NC(=O)c3ccccc3)sc2=O)c1 7.08%
O=C(O)c1cccc(Cn2c(Cl)c(/C=N/Nc3ccccc3)sc2=O)c1 29.6%
CCC(C(=O)NC1CCCCCC1)n1nc(C)c2c(C)n(-c3ccccc3)nc2c1=O (stereo unspecified) 8.34%
COC(=O)c1ccc(NC(=O)CN(C2CCCCC2)S(C)(=O)=O)cc1 -3.48%
Cc1ccc([N+](=O)[O-])cc1N -1.11%
Cc1cc([N+](=O)[O-])ccc1N 6.27%
Cc1ccc(CN2CCN(C/C=C/c3ccc(F)cc3)CC2CCO)o1 (stereo unspecified) 19.4%
Cc1sc2ncn(CC(=O)NCc3ccco3)c(=O)c2c1-c1ccc(F)cc1 14.3%
Cc1ccc(C(=O)N2CC(C)SC2=Nc2cccc(S(=O)(=O)N(C)C)c2)cc1 (stereo unspecified) 18.9%
CCN=C1S/C(=C\c2cc(Br)c(O)c(OC)c2)C(=O)N1CC 25.1%
COc1cc(/C=N/N2CCN(Cc3ccc(Cl)cc3)CC2)cc(Br)c1O 10.9%
COc1cc(/C=N/Nc2cccc(C)c2)cc(Br)c1O 13.3%
COc1cc(/C=N/n2c(C3CCCCC3)n[nH]c2=S)cc(Br)c1O 12.8%
CCN=c1scc(C)n1/N=C/c1ccc(O)c(O)c1O 9.52%
COc1ccc(/C=N/N2C(=O)CSC2=S)cc1Br 33.2%
COc1cc(/C=N/N2C(=O)CSC2=S)ccc1O 37.9%
CCN=c1scc(C)n1/N=C/c1ccsc1 12.1%
COc1ccccc1NC(=O)c1sc2nc(N3CCOCC3)c3c(c2c1N)CCCC3 15.5%
S=c1[nH]nc(-c2ccccn2)n1/N=C/c1c(Cl)cccc1Cl 24.9%
COc1ccccc1N1CCN(C(=O)/C=C/c2ccccc2)CC1 5.64%
COc1ccc(/C=C(/C#N)C(=O)Nc2ccc(C)cc2C)cc1C(=O)O 19.8%
COc1cc(NC(=O)C2=C(N3CCOCC3)/C(=C\c3ccc(Br)cc3)CC2)cc(OC)c1OC -0.46%
O=C(Nc1ccccc1)c1cccc(S(=O)(=O)N2CCCCC2)c1 1.37%
Cn1c2ccccc2c2n[nH]c(=S)nc21 14.8%
CCOC(=O)c1c(S(=O)(=O)NCc2ccc(OC)cc2)c(C)n(C)c1C 8.6%
O=C(CSCC(=O)N1CCCCC1)OCC(=O)c1c[nH]c2ccccc12 7.84%
O=C(CSC1=NS(=O)(=O)c2ccccc2N1)NCCc1ccccc1 10.2%
CCCCCC(=O)N/N=C/c1cc(Br)c(O)c(OC)c1 24.7%
O=C1CSC(=S)N1/N=C/c1ccc(Cl)c([N+](=O)[O-])c1 29.2%
O=C1CSC(=S)N1/N=C/c1cc(Br)ccc1O 19.8%
COc1cc(/C=N/NC(=O)CC2(C)OCCO2)cc(Br)c1O 18%
COc1cc(/C=N/N2C(C)CCCC2C)cc(Br)c1O (stereo unspecified) 29.5%
COc1cc(/C=N/N=C/c2cc(OC)c(O)c(OC)c2)cc(OC)c1O 36.7%
O=C(O)/C=C/c1ccc(S(=O)(=O)Nc2ccc(C(=O)NCC(=O)O)cc2)cc1 -0.46%
Cc1ccccc1OCC(=O)N(CC(C)C)c1c(N)n(CC(C)C)c(=O)[nH]c1=O -0.915%
CCOC(=O)c1sc(Nc2ccc(F)cc2)nc1C 3.22%
O=C(Cc1ccc(Cl)cc1)Nc1ccccc1C(=O)N1CCCCC1 5.13%
Oc1cccc(/C=N/N2CCN(c3ccccn3)CC2)c1 27.9%
Cn1cccc1/C=N/N1CCN(Cc2ccccc2Cl)CC1 36.4%
Cn1cccc1/C=N/N1CCN(Cc2ccc(Cl)cc2)CC1 33.2%
Cn1cccc1/C=N/N1CCN(c2ccccc2)CC1 26.4%
C(=N\N1CCN(c2ccccn2)CC1)/c1ccccn1 10.2%
Cc1ccc(/C=N/N2CCN(c3ccccn3)CC2)cc1 3.29%
O=C1CC(NCCN2CCOCC2)C(=O)N1Cc1ccc(N2CCCC2=O)cc1 (stereo unspecified) 2.31%
O=C(CSc1nc2ccccc2o1)NCCOc1ccccc1 -0.36%
CCOc1ccc(CSCCNC(=S)Nc2ccc(OC)cc2)cc1 18.9%
CCOc1ccc(CCNC(=O)C2CC(=O)N(c3ccc4c(c3)OCCO4)C2)cc1OCC (stereo unspecified) 19.5%
O=C(NCCNc1nccc(C(F)(F)F)n1)c1cccs1 7.79%
CCN(CC)C(=O)CSc1nc2nc(C)cc(C)c2c(=O)[nH]1 3.63%
O=C(Nc1ccc(C2SCCS2)cc1)c1ccccc1 5.93%
Cn1c(N)c(C(=O)COC(=O)CC2CC3CCC2C3)c(=O)n(C)c1=O (stereo unspecified) 12.6%
Cc1ccc(Cl)cc1Nc1nc(-c2cccnc2)cs1 5.81%
Cc1cccc(C)c1NC(=O)CSCC(=O)O 11.2%
Cc1cccc(C)c1NC(=O)CSCCO 7.3%
Brc1c(CSc2nncn2-c2ccccc2)nc2sccn12 3.07%
